The record followed here is PubChem BioAssay (EPA / NIEHS).

Molecules are shown by their SMILES. Active and inactive are the calls of the source. Rule for the calls: active = hit-call score of the fitted dose curve at least 0.9, where 1 is the maximum; inactive = score below 0.9.

Read-out in assay [1]: Interferon-gamma inducible Protein 10 (IP10), CXCL10 (gene 3627)
In words: BSK_hDFCGF_IP10: BioMAP Diversity Plus: hDFCGF Assay for Interferon-gamma inducible Protein 10 (IP10) Biomarker Activity (AID 2283053). Particulars: primary human foreskin fibroblasts; actives raise or lower the signal. The procedure, abridged: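 Primary human foreskin fibroblasts exposed to chemicals for 24 h. IP-10 measured by ELISA; changes fitted bidirectionally against DMSO baseline.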

Read-out in assay [2]: Urokinase-type plasminogen activator receptor (uPAR), PLAUR (gene 5329)
Kind of assay: BSK_CASM3C_uPAR: BioMAP Diversity Plus: CASM3C Assay for Urokinase-type plasminogen activator receptor (uPAR) Biomarker Activity (AID 2283054).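 Note: cell-surface uPAR protein level quantified by ELISA.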 Particulars: primary human coronary artery smooth muscle cells; actives raise or lower the signal.

Read-out in assay [3]: Vascular cell adhesion molecule 1 (VCAM1), VCAM1 (gene 7412)
Kind of assay: BSK_CASM3C_VCAM1: BioMAP Diversity Plus: CASM3C Assay for Vascular cell adhesion molecule 1 (VCAM1) Biomarker Activity (AID 2283055).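 Note: VCAM-1 protein level quantified by ELISA on the cells.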 Particulars: primary human coronary artery smooth muscle cells; actives raise or lower the signal.

Read-out in assay [4]: Collagen III, COL3A1 (gene 1281)
In words: BSK_hDFCGF_CollagenIII: BioMAP Diversity Plus: hDFCGF Assay for Collagen III Biomarker Activity (AID 2283056). Particulars: primary human foreskin fibroblasts; actives raise or lower the signal. The method, boiled down: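 Cells: human foreskin fibroblasts, primary. Dosing followed by 24 h incubation, then ELISA for collagen III. Both increases and decreases scored relative to DMSO.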

Read-out in assay [5]: Epidermal growth factor receptor (EGFR), EGFR (gene 1956)
Kind of assay: BSK_hDFCGF_EGFR: BioMAP Diversity Plus: hDFCGF Assay for Epidermal growth factor receptor (EGFR) Biomarker Activity (AID 2283057). Particulars: primary human foreskin fibroblasts; actives raise or lower the signal. The procedure, abridged:
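Primary human foreskin fibroblasts (hDFCGF system), sampled 24 h after dosing; EGFR quantified by ELISA. Bidirectional fit relative to DMSO baseline; SRB total-protein staining in parallel cultures for cytotoxicity.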

Read-out in assay [6]: Interleukin-8 (IL8), CXCL8 (gene 3576)
Kind of assay: BSK_hDFCGF_IL8: BioMAP Diversity Plus: hDFCGF Assay for Interleukin-8 (IL8) Biomarker Activity (AID 2283058). Particulars: primary human foreskin fibroblasts; actives raise or lower the signal. The method, boiled down:
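IL-8 levels from compound-treated primary human fibroblasts were read by ELISA at 24 h, with DMSO serving as baseline for bidirectional fitting.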

The nature of assay [7]: BSK_hDFCGF_Proliferation: Cell Proliferation Assessment in the BioMAP Diversity Plus: hDFCGF Assay (AID 2283059).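 Note: curves fitted for both rise and fall of signal versus DMSO baseline.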 Particulars: primary human foreskin fibroblasts. The method, boiled down: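 Primary human foreskin fibroblasts, sub-confluent; […]; 10% TCA fix, 0.1% SRB stain, A560 total protein. Gain/loss fitted bidirectionally vs DMSO control.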
Read-out in assay [8]: Macrophage colony-stimulating factor (MCSF), CSF1 (gene 1435)
Kind of assay: BSK_hDFCGF_MCSF: BioMAP Diversity Plus: hDFCGF Assay for Macrophage colony-stimulating factor (MCSF) Biomarker Activity (AID 2283060). Particulars: primary human foreskin fibroblasts; actives raise or lower the signal. The method, boiled down: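 M-CSF levels, determined by ELISA, are taken at 24 h after dosing human skin fibroblasts. Responses in either direction are fitted with DMSO serving as the baseline.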

The nature of assay [9]: BSK_hDFCGF_SRB: Viability Assessment in the BioMAP Diversity Plus: hDFCGF Assay (AID 2283061).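 Note: cells exposed to compound for 24 h before the read.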 Particulars: primary human foreskin fibroblasts. The method, boiled down: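 Cells were dosed with test chemical, cultured 24 h, fixed with 10% TCA, then stained with 0.1% SRB and read at 560 nm. The fibroblasts were human foreskin primary cells, and DMSO served as baseline.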
Read-out in assay [10]: TIMP metallopeptidase inhibitor 1 (TIMP1), TIMP1 (gene 7076)
Kind of assay: BSK_hDFCGF_TIMP1: BioMAP Diversity Plus: hDFCGF Assay for TIMP metallopeptidase inhibitor 1 (TIMP1) Biomarker Activity (AID 2283062). Particulars: primary human foreskin fibroblasts; actives raise or lower the signal. The method, boiled down: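 Fibroblasts from human foreskin are treated with test chemical and harvested at 24 h. TIMP-1 is quantified by ELISA, and gain or loss of signal is scored against DMSO.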

Read-out in assay [11]: Monokine induced gamma interferon (MIG), CXCL9 (gene 4283)
Kind of assay: BSK_hDFCGF_MIG: BioMAP Diversity Plus: hDFCGF Assay for Monokine induced gamma interferon (MIG) Biomarker Activity (AID 2283063). Particulars: primary human foreskin fibroblasts; actives raise or lower the signal. The method, boiled down:
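MIG signal, determined by ELISA, reflects 24 h chemical exposure of human skin primary fibroblasts. DMSO serves as negative control and baseline.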

Read-out in assay [12]: Matrix Metallopeptidase 1 (MMP1), MMP1 (gene 4312)
In words: BSK_hDFCGF_MMP1: BioMAP Diversity Plus: hDFCGF Assay for Matrix Metallopeptidase 1 (MMP1) Biomarker Activity (AID 2283064). Particulars: primary human foreskin fibroblasts; actives raise or lower the signal. The method, boiled down:
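Primary human foreskin fibroblasts in the hDFCGF system were dosed with test chemical, and MMP1 was measured by ELISA 24 h later. Values come from bidirectional curve fitting against the DMSO baseline.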

Read-out in assay [13]: Plasminogen activator inhibitor-1 (PAI1), SERPINE1 (gene 5054)
In words: BSK_hDFCGF_PAI1: BioMAP Diversity Plus: hDFCGF Assay for Plasminogen activator inhibitor-1 (PAI1) Biomarker Activity (AID 2283066). Particulars: primary human foreskin fibroblasts; actives raise or lower the signal. The procedure, abridged: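 Human foreskin fibroblast primary cells, 24 h chemical exposure; PAI-1 measured by ELISA. Bidirectional fitting relative to DMSO; parallel cultures stained with SRB for total protein to flag overt cytotoxicity.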

Read-out in assay [14]: Intercellular Adhesion Molecule 1 (ICAM1), ICAM1 (gene 3383)
In words: BSK_KF3CT_ICAM1: BioMAP Diversity Plus: KF3CT Assay for Intercellular Adhesion Molecule 1 (ICAM1) Biomarker Activity (AID 2283067). Particulars: primary human keratinocytes with fibroblasts; actives raise or lower the signal. The procedure, abridged: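 Dose the keratinocyte/fibroblast co-culture, wait 24 h, measure ICAM-1 by ELISA, then fit increases or decreases against DMSO. Cytotoxicity is checked in parallel cultures by SRB total-protein staining.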

Read-out in assay [15]: Interferon-gamma inducible Protein 10 (IP10), CXCL10 (gene 3627)
Kind of assay: BSK_KF3CT_IP10: BioMAP Diversity Plus: KF3CT Assay for Interferon-gamma inducible Protein 10 (IP10) Biomarker Activity (AID 2283068). Particulars: primary human keratinocytes with fibroblasts; actives raise or lower the signal. The method, boiled down: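 In a primary skin co-culture of keratinocytes and fibroblasts, IP-10 is quantified by ELISA at 24 h after dosing. SRB staining of parallel wells monitors overt toxicity. Curves are fitted both directions against DMSO.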

Assay [16] in a line: BSK_KF3CT_SRB: Viability Assessment in the BioMAP Diversity Plus: KF3CT Assay (AID 2283069).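 Note: total protein by sulforhodamine B staining as a cytotoxicity measure.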 Particulars: primary human keratinocytes with fibroblasts. The method, boiled down: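 Human primary keratinocyte plus foreskin fibroblast co-culture exposed to chemicals for 24 h. Total protein measured by 0.1% sulforhodamine B staining after 10% TCA fixation, read at 560 nm; bidirectional fitting versus DMSO baseline.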

Read-out in assay [17]: Interleukin-1 alpha (IL1a), IL1A (gene 3552)
Kind of assay: BSK_KF3CT_IL1a: BioMAP Diversity Plus: KF3CT Assay for Interleukin-1 alpha (IL1a) Biomarker Activity (AID 2283070). Particulars: primary human keratinocytes with fibroblasts; actives raise or lower the signal. The method, boiled down: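 Human keratinocyte plus foreskin fibroblast primary co-culture, sampled 24 h after chemical dosing. IL-1a measured by ELISA; responses fitted bidirectionally against DMSO baseline (negative control), so gain or loss of signal both count.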

Read-out in assay [18]: TIMP metallopeptidase inhibitor 2 (TIMP2), TIMP2 (gene 7077)
Kind of assay: BSK_KF3CT_TIMP2: BioMAP Diversity Plus: KF3CT Assay for TIMP metallopeptidase inhibitor 2 (TIMP2) Biomarker Activity (AID 2283071). Particulars: primary human keratinocytes with fibroblasts; actives raise or lower the signal. The method, boiled down:
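Co-culture of human primary keratinocytes and foreskin fibroblasts, measured 24 h after chemical dosing. TIMP-2 quantified by ELISA and fitted in both directions relative to DMSO. Cytotoxicity checked in parallel cultures by SRB total-protein staining.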

Read-out in assay [19]: Transforming growth factor beta 1 (TGFb1), TGFB1 (gene 7040)
In words: BSK_KF3CT_TGFb1: BioMAP Diversity Plus: KF3CT Assay for Transforming growth factor beta 1 (TGFb1) Biomarker Activity (AID 2283072). Particulars: primary human keratinocytes with fibroblasts; actives raise or lower the signal. The method, boiled down: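 Human keratinocyte/foreskin fibroblast co-culture; TGF-b1 measured by ELISA 24 h after dosing, fitted bidirectionally versus DMSO. Cytotoxicity checked in parallel cultures by total protein (SRB staining, 560 nm).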

Read-out in assay [20]: Vascular cell adhesion molecule 1 (VCAM1), VCAM1 (gene 7412)
In words: BSK_hDFCGF_VCAM1: BioMAP Diversity Plus: hDFCGF Assay for Vascular cell adhesion molecule 1 (VCAM1) Biomarker Activity (AID 2283065). Particulars: primary human foreskin fibroblasts; actives raise or lower the signal. The procedure, abridged: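 Cells are dosed, cultured for 24 h, then VCAM-1 is quantified by ELISA; signal increases and decreases are both fitted relative to DMSO.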

For the compound `CCCCN(CCCC)C(=S)[S-].CCCCN(CCCC)C(=S)[S-].[Ni+2]`, the outcome in assay [1], in assay [2], in assay [3], in assay [4], in assay [5] and in assay [6] was inactive. The result in assay [7], in assay [8], in assay [9], in [10], in assay [11] and in [12] was inactive. Further, the outcome in [13], in [14], in assay [15], in [16], in assay [17] and in [18] was inactive. The outcome in [19] was inactive.
As for `C=CC(Cl)CCl` (stereo not drawn), the result in assay [1], in [2], in assay [4], in assay [5], in [6] and in [8] was inactive. The outcome in [9], in assay [10], in [11], in assay [12], in assay [13] and in assay [14] was inactive. The result in assay [15] and in assay [16] was inactive. Besides, the half-maximal activity concentration (AC50) (as a rule, the concentration giving half of the maximal activity seen) is 0.921 µM (active) in [3]; 20.4 µM (active) in [7]; 0.0797 µM (active) in assay [17]; 0.181 µM (active) in [18]; 0.189 µM (active) in [19].
Consider `O=C1C=CC(=O)c2ccccc21`, for which the AC50 in assay [1] is 1.55 µM (active); in [2], 4.99 µM (active); in assay [3], 3.84 µM (active); in assay [4], 1.27 µM (active); in assay [7], 0.905 µM (active); in [8], 1.17 µM (active). Further, the AC50 in [9] was 1.63 µM (active); in assay [10], 2.41 µM (active); in assay [11] it was 1.68 µM (active); in assay [12], 1.98 µM (active); in assay [13] it was 1.53 µM (active); in assay [14], 2.71 µM (active). The concentration at half-maximal activity (AC50) in assay [15] was 2.81 µM (active); in assay [17], 2.04 µM (active); in [18] it was 1.67 µM (active); in assay [19] it was 1.81 µM (active). Further, the outcome in assay [5], in [6] and in assay [16] was inactive.
Consider `CC(C=O)Cc1ccc2c(c1)OCO2` (stereo not drawn), for which the result in assay [1], in [2], in [3], in assay [4], in [5] and in assay [6] was inactive. Further, the outcome in [7], in assay [8], in [10], in [11], in assay [12] and in assay [20] was inactive. Besides, the result in assay [13], in assay [15], in [16], in assay [17], in [18] and in [19] was inactive.
Consider `O=c1oc2ccccc2c(O)c1C(CC(O)c1ccc(-c2ccc(Br)cc2)cc1)c1ccccc1` (stereo not drawn), for which the concentration at half-maximal activity (AC50) in assay [1] is 5.38 µM (active); in assay [2] it was 21.8 µM (active); in [3], 5.57 µM (active); in assay [4], 0.632 µM (active); in assay [5], 4.73 µM (active); in assay [7], 5.25 µM (active). The AC50 in assay [8] was 5.57 µM (active); in assay [9], 5.28 µM (active); in assay [11] it was 11.2 µM (active); in assay [12], 6.12 µM (active); in [13], 5.32 µM (active); in assay [14], 5.92 µM (active). For the same compound, the AC50 in [15] is 8.62 µM (active); in assay [16] it was 4.99 µM (active); in assay [17], 5.57 µM (active); in [18] it was 5.28 µM (active); in [19], 5.23 µM (active). The result in assay [6] and in assay [10] was inactive.
In the case of `CCN(CC)C(=O)C(Cl)=C(C)OP(=O)(OC)OC`, the outcome in assay [1], in assay [2], in assay [3], in assay [4], in assay [5] and in assay [6] was inactive. For the same compound, the outcome in assay [7], in assay [8], in assay [10], in [11], in assay [12] and in [20] was inactive. Moreover, the result in assay [13], in [14], in [15], in assay [16], in assay [17] and in assay [18] was inactive. The result in [19] was inactive.
